In PubChem BioAssay AID588591 (National Center for Advancing Translational Sciences (NCATS), 2011):
In all, about 390,000 compounds went through this assay and about 4,700 (1.2%) were called active. Inconclusive results (about 4%) are left out. The call rests on the fitted dose curve; in most records, active means well fitted inhibition curve with a large enough effect; inconclusive means small, poorly fitted or top-dose-only effect, or another doubt; inactive means no such curve, though single readings can be large or run the other way. The entries come from a sample that favours actives as a whole. A call without a number means that no potency is given here.

Molecular target: DNA polymerase eta (Homo sapiens) (UniProt Q9Y253)
Sequence (Q9Y253 whole entry, looked up): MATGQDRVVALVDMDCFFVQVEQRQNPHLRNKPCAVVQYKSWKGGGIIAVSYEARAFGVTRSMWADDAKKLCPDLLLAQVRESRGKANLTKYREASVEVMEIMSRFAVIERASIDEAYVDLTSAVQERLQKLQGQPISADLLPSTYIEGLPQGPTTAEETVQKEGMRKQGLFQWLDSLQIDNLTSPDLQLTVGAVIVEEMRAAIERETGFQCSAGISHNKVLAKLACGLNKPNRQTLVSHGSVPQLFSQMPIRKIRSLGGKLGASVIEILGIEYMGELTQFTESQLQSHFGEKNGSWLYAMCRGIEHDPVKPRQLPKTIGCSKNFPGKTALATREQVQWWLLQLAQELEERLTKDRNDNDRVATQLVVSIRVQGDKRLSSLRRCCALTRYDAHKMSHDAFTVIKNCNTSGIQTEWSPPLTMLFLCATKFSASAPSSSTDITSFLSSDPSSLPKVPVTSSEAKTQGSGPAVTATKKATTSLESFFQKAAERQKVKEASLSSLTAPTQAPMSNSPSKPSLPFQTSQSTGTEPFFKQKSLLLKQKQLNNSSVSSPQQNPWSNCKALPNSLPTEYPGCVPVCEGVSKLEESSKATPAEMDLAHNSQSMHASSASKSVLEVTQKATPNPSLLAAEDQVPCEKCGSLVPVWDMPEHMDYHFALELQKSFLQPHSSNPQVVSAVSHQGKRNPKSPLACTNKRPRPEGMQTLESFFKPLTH
Assay: qHTS for Inhibitors of Polymerase Eta
Details: recombinant Pol eta, fluorescent DNA replication assay; series mostly up to 114 µM
In short: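 Pol eta (10 nM) was preincubated with compounds for 15 min at room temperature, after which fluorescent replication substrate (50 nM final) was added to start the reaction. Fluorescence was read kinetically at 0 and 10 min.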
Potency means the concentration at half of the fitted maximal effect.

| SMILES | Potency |
| --- | --- |
| Cc1ccc(CSc2oc(-c3cccs3)nc2S(=O)(=O)c2ccc(C)cc2)cc1 | inactive |
| CSc1nc(-c2ccccc2Cl)nc2c1Cc1c(CO)cnc(C)c1O2 | inactive |
| COc1ccc(-n2ccnc(NCCc3ccc(Cl)cc3)c2=O)cc1OC | inactive |
| CC1CCN(c2nc3ccc(C(=O)N4CCN(c5ccccc5)CC4)cc3s2)CC1 | inactive |
| Cc1ccccc1-c1nc(SCC(=O)N(C)c2ccccc2)c2c(=O)n(C)c(=O)n(C)c2n1 | inactive |
| O=S(=O)(Nc1ccc2[nH]ncc2c1)c1ccccc1Cl | inactive |
| CC(C)(C)NC(=O)CSc1nc(-c2ccc(F)cc2)cc(C(F)(F)F)n1 | inactive |
| C=CCSc1nnc(N2C(=O)C(O)=C(C(=O)c3ccco3)C2c2ccc(F)cc2)s1 (stereo not given) | inactive |
| Cc1ccc2nc(N3C(=O)C(O)=C(C(=O)c4ccco4)C3c3cccc(O)c3)sc2c1 (stereo not given) | 50.1 µM (active) |
| CCOc1ccc2nc(N3CCCC(C(=O)Nc4cc(C)ccc4C)C3)sc2c1 (stereo not given) | inactive |
| O=C(CCS(=O)(=O)c1ccc(Br)cc1)NCCc1ccc(Cl)cc1 | 20 µM (active) |
| C=C1c2c(Cl)ccc(O)c2C(O)=C2C(=O)[C@]3(O)C(O)=C(C(N)=O)C(=O)[C@@H](N(C)C)[C@@H]3[C@@H](O)C12 (stereo not given in full) | 35.5 µM (active) |
| O=C(O)/C(=C/c1c(C(=O)O)[nH]c2cc(Cl)cc(Cl)c12)c1ccccc1 | inactive |
| Cc1ccc2onc(CC(=O)N3CCN(c4ccc(Cl)cc4)CC3)c2c1 | inactive |
| CC1CCN(C(=O)COC(=O)CCC(=O)c2cccs2)CC1 | inactive |
| CCOc1ccc(NC(=O)Cn2c(C)ccc(C#N)c2=O)cc1 | inactive |
| Cc1ccc2oc(=O)c3cnn(CC(=O)N4CCN(c5cccc(Cl)c5)CC4)c3c2c1 | inactive |
| COc1ccc(-c2cn3c(C)c(C(=O)Nc4cc(C)cc(C)c4)sc3n2)cc1 | inactive |
| Cc1c(C)n(Cc2ccc(Cl)cc2)c2ccc(C(=O)N3CCN(c4ccccc4F)CC3)cc12 | inactive |
| COc1ccccc1CNC(=O)c1ccc(CS(=O)c2ccccc2Cl)o1 (stereo not given) | inactive |
| CCN(CC)Cc1nc2sc(C)c(C)c2c(=O)[nH]1 | inactive |
| Cc1ccccc1C(=O)N1CCC(C(=O)Oc2ccc(C#N)cc2)CC1 | inactive |

| SMILES | Potency |
| --- | --- |
| N=C1C(c2nc3ccccc3[nH]2)=C(O)CN1NC(=O)c1c[nH]c2ccccc12 | inactive |
| Cc1nc2c(c(C)nn2-c2ccccc2)c(C)c1CCC(=O)NCCc1ccc(Cl)cc1 | inactive |
| Cc1csc(SCC(=O)Nc2sccc2C#N)n1 | 79.4 µM (active) |
| COc1ccc(SCc2cc(=O)c3ccc(C)c(C)c3[nH]2)cc1 | inactive |
| CC(=O)Nc1c(C)nn(-c2ccccc2)c1N1CCC(C(=O)Nc2cc(Cl)ccc2C)CC1 | inactive |
| CC(=O)c1ccc(N2CCN(c3nc4c(S(=O)(=O)c5ccccc5)nnn4c4ccc(Cl)cc34)CC2)cc1 | inactive |
| O=C(NCCCO)C(=O)Nc1c2c(nn1-c1ccc(F)cc1)CSC2 | inactive |
| Cc1cccc(NC(=O)CSCC(=O)Nc2nnc(C3CC3)s2)c1 | inactive |
| Cc1ccc(NS(=O)(=O)c2ccc(N/N=C/c3ccccc3OCC(=O)O)c([N+](=O)[O-])c2)c(C)c1 | 70.8 µM (active) |
| Cc1ccc(O)c(NC(=O)CCS(=O)(=O)c2nc(-c3ccc4c(c3)OCO4)cc(C(F)(F)F)n2)c1 | inactive |
| CCc1nn(CC(=O)NCC(C)c2ccccc2)c(=O)c2cc3occc3n12 (stereo not given) | inactive |
| Cn1nc(-c2ccccc2)c(-c2ccccc2)c(C(=O)Nc2ccc(S(N)(=O)=O)cc2)c1=O | inactive |
| CC(=O)c1ccc(S(=O)(=O)N2CCN(C(=O)/C=C/c3ccc4ccccc4n3)CC2)cc1 | 39.8 µM (active) |
| CC(=O)N1CCCc2cc(S(=O)(=O)N3CCC(C(=O)NCc4ccc(C)cc4)CC3)ccc21 | inactive |
| COc1cc(C(=O)N2CCN(C(=O)COc3cccc(C)c3)CC2)cc(OC)c1OC | inactive |
| COc1ccc(CCNC(=O)c2c3c(nc4ccccc24)C(=O)N(C2CCCCC2)C3)cc1OC | inactive |
| COc1ccc(NC(=O)COCc2cc(-c3ccco3)on2)cc1 | inactive |
| CC(=O)c1ccc(S(=O)(=O)N2CCC(Oc3ccc(-n4cnnn4)cc3)CC2)cc1 | inactive |
| CCc1nc2cccnc2n1-c1ccc(CC(=O)Nc2c(C)cccc2C)cc1 | inactive |
| COc1ccc(OCC(=O)Nc2nnc(-c3ccco3)s2)cc1 | 56.2 µM (active) |
| Cc1ccc(C)c(NC(=O)CSC2=Nc3ccccc3N=C(c3ccc(F)cc3)C2)c1 | inactive |
| CCCCN(CCCNC(=O)c1cc(Nc2ccccc2OC)nc2ccccc12)c1ccccc1 | inactive |

| SMILES | Potency |
| --- | --- |
| COc1cc(NC(=O)COC(=O)c2ccc([N+](=O)[O-])s2)cc(OC)c1OC | 50.1 µM (active) |
| COc1cc(Cl)c(NC(=O)CC(C)S(=O)(=O)c2cc3c(cc2C)NC(=O)CO3)c(OC)c1 (stereo not given) | inactive |
| Cc1cccc(OCCCC(=O)Nc2sc3c(c2C(N)=O)CCC(C)C3)c1 (stereo not given) | inactive |
| Cc1ccc2c(c1)c1c(c(=O)n(-c3ccccc3)c(=O)n1CC(=O)c1ccc(Cl)cc1)n2C | inactive |
| Cc1ccc(Cc2c(C)nc3nc(SCC(=O)NCCN4CCOCC4)nn3c2C)cc1 | inactive |
| CCOc1ccccc1N(CC)C(=O)c1cc2ccc3cccnc3c2[nH]1 | inactive |
| Cc1ccc(-n2nc(C)c3c(C)cc(=O)n(CC(=O)Nc4ccc(C(C)C)cc4)c32)cc1 | inactive |
| O=C(COC(=O)c1cc(S(=O)(=O)N2CCOCC2)ccc1Cl)NCCc1ccccc1 | inactive |
| Cc1cccc(NC(c2cccc(F)c2)c2ccc3ccc(C)nc3c2O)n1 (stereo not given) | inactive |
| CCOC(=O)Cc1csc(NC(=O)CN(C)S(=O)(=O)c2ccc3c(c2)CCC(=O)N3)n1 | inactive |
| COc1cc(NS(=O)(=O)c2ccc(N/C=C(\C=O)c3nc4cc(Cl)ccc4o3)cc2)nc(OC)n1 | 31.6 µM (active) |
| N=C1C(c2nc3ccccc3s2)=C(O)CN1NC(=O)c1ccc([N+](=O)[O-])cc1 | 50.1 µM (active) |
| O=C(O)C(c1ccccc1)N1C(=O)/C(=C\c2ccc(-c3cccc(Cl)c3)o2)SC1=S (stereo not given) | 44.7 µM (active) |
| CN1CCN(Cc2nc3cc(NC(=O)COc4ccc([N+](=O)[O-])cc4)ccc3n2C)CC1 | inactive |
| O=C(O)c1cc(S(=O)(=O)Nc2ccc3cn[nH]c3c2)ccc1Br | 50.1 µM (active) |
| O=C(CCCOc1ccccc1)Nc1cccc(C(=O)O)c1 | inactive |
| COc1ccc(NC(=O)C(=O)NCc2ccco2)cc1 | inactive |
| Cc1ccc(C)c(N2CCN(C(c3ccccc3)c3nnc(-c4ccccc4)o3)CC2)c1 (stereo not given) | inactive |
| COc1cccc(NC(=O)CN2C(=O)c3ccccc3Sc3ncccc32)c1 | inactive |
| CCOc1ccc(N(CC)S(=O)(=O)N2CCCC(C(=O)NCc3ccc(Cl)cc3)C2)cc1 (stereo not given) | inactive |
| CCOc1ccccc1C1NC(=O)NC(C)=C1C(=O)OCc1ccco1 (stereo not given) | inactive |
